# Results from PubChem BioAssay (NCI).
# About 83,000 compounds went through this panel and 20% of them were active in at least one assay; those are over-represented in the sample as a whole.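 Step 1: grow cells in 96-well plates. Step 2: add test compound at a single concentration. Step 3: incubate 48 h. Step 4: record percent growth.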 Unmarked numbers belong to inactive results. Active and inactive are the calls of the source. The calls were made as follows: active = growth percent below 10; inactive = the rest.
# Experiments:
# Test in all cases: NCI-60 one-dose screen, 48 h (100 = growth as untreated, 0 = no growth, -100 = all killed)
# Conditions in all cases: 10 µM
# [1] = test system: NCI-H23 lung
# [2] = test system: NCI-H226 lung
# [3] = test system: NCI-H322M lung
# [4] = test system: HOP-62 NSCLC
# [5] = test system: NCI-H522 lung
# [6] = test system: A549/ATCC NSCLC
# [7] = test system: 786-0 renal
# [8] = test system: COLO 205 colon
# [9] = test system: DU-145 prostate
# [10] = test system: K-562 leukemia
# [11] = test system: MALME-3M melanoma
# [12] = test system: MDA-MB-231 breast
# [13] = test system: RXF 393 renal
# [14] = test system: SF-268 CNS
# [15] = test system: SF-295 CNS
# [16] = test system: SF-539 CNS
# [17] = test system: UACC-257 melanoma
# [18] = test system: M14 melanoma
# [19] = test system: HCT-15 colon
Structure (SMILES),growth [1],growth [2],growth [3],growth [4] [%],growth [5],growth [6],growth [7],growth [8],growth [9],growth [10],growth [11] [%],growth [12],growth [13],growth [14],growth [15],growth [16],growth [17],growth [18],growth [19]
c1ccc(CO[C@H]2CO[C@H]3[C@@H]2OC[C@H]3OCc2ccccc2)cc1,107%,101%,101%,97.7,100%,111%,104%,100%,119%,106%,144,112%,119%,102%,95.3%,110%,108%,104%,99.1%
CCN(CCCCCCN1CC(=O)N(CCCCCCN(CC)Cc2ccccc2OC)CC1=O)Cc1ccccc1OC,60.4%,107%,96.5%,79.7,76%,85.8%,74.2%,54.6%,76.7%,4.44% (active),109,93.4%,,90.6%,72.2%,92.8%,108%,82.5%,83.5%
Cc1ccc(NC(=O)NC2CCCCC2)cc1,108%,95.5%,92.2%,96.1,82.8%,91.5%,98.6%,105%,114%,98%,108,115%,102%,108%,105%,102%,80.6%,107%,96.3%
CC[C@H]1CCC/C=C/[C@@H]2C[C@H](O)C[C@H]2[C@H](O)/C=C/C(=O)O1,-12.8% (active),-1.27% (active),-2.58% (active),25.2,,5.74% (active),-49% (active),-97.2% (active),3.43% (active),10.3%,,-88.4% (active),-29.2% (active),8% (active),-1.83% (active),30.9%,-13.6% (active),2.47% (active),8.78% (active)
Nc1c(C(=O)Nc2ccccc2Cl)sc2nc3c(cc12)C(=O)CCC3,42.3%,75.9%,37.9%,83.3,32.8%,24.9%,91.1%,3.38% (active),48.5%,24.9%,38.5,70.3%,61.7%,95.7%,14.7%,69.9%,42.9%,50.2%,32.8%
CC(=O)/C(=C/c1ccccc1)C(=O)CC(C)C,100%,106%,116%,115,95.2%,97%,95.9%,100%,92.8%,41.5%,,119%,103%,95.3%,102%,109%,89.6%,82.9%,76.1%
CNc1ncc(-c2ccc(C(F)(F)F)cc2)c(NC2CCCCCC2)n1,62.6%,70.3%,76.6%,92.6,57.6%,,79.4%,68.5%,91%,76.2%,61.3,92.8%,80.6%,99.7%,79.4%,93.5%,73.2%,93.9%,81.5%
COc1ccc(OC)c(/C=C/c2nnc(Nc3ccc(Cl)cc3)o2)c1,87.8%,56.1%,58.6%,35.3,92.9%,40.2%,27.9%,74.2%,78.9%,80.6%,41.5,70.9%,56.3%,76.5%,46.9%,90%,100%,77.9%,98.3%
COc1ccc([N+](=O)[O-])c(C(=O)O)c1,105%,95%,93.4%,100,73.4%,103%,101%,102%,112%,88.6%,105,121%,98.3%,102%,88.7%,98.7%,110%,100%,98.5%
Cc1cccc(Cl)c1NC(=O)c1ccc2nc(NC(=O)NC3CCN(C)CC3)sc2c1,82.3%,121%,95.5%,63.1,83.5%,91.5%,91.2%,37.4%,103%,7.86% (active),60.8,96.7%,,86%,83.5%,44.3%,84.7%,104%,101%
COc1cc(C)ccc1C(=O)c1ccc(C)cc1OC,48.6%,62.9%,44.5%,27.7,-6.71% (active),26.9%,48.7%,-24.9% (active),0.538% (active),10%,,41.2%,-10.5% (active),43.5%,-39.1% (active),3.62% (active),60.3%,12.4%,36.3%
Nc1cc2c(cc1Cl)-c1ccc([N+](=O)[O-])cc1/C2=N\O,83.4%,93.3%,50.1%,111,69.8%,59.2%,90.8%,109%,63%,30.5%,90.7,105%,104%,79.1%,74.8%,75.9%,103%,78.2%,62.9%
CCCCCCCCCCCCC1C/C=C\CCCC(=O)O1 (configuration not stated),91.1%,167%,108%,106,98.1%,80.7%,98.4%,113%,130%,101%,107,119%,,103%,103%,107%,118%,100%,97.2%
COc1ccc(-c2nc3sccn3c2-c2nc3c([nH]2)C(=O)c2ccccc2C3=O)cc1,95.7%,95.1%,108%,107,96.8%,67.5%,89.4%,102%,104%,84.8%,151,96.1%,98.2%,,87.2%,98%,89.2%,130%,87.8%
